# Screening data deposited in PubChem by several laboratories.
# Rtt109 HAT inh: inhibitors of Candida albicans Rtt109/Vps75 histone acetyltransferase; actives 0.16% (n = 330,000); Q5AAJ8; purified Rtt109/Vps75, ThioGlo CoA-SH fluorescence, 4 h; inhibition, % at 34.9 µM;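 active = inhibition of at least 50% in every replicate; inconclusive = best replicate reaches 50% inhibition but some replicates fall short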
# Target sequence (Q5AAJ8 whole entry, looked up): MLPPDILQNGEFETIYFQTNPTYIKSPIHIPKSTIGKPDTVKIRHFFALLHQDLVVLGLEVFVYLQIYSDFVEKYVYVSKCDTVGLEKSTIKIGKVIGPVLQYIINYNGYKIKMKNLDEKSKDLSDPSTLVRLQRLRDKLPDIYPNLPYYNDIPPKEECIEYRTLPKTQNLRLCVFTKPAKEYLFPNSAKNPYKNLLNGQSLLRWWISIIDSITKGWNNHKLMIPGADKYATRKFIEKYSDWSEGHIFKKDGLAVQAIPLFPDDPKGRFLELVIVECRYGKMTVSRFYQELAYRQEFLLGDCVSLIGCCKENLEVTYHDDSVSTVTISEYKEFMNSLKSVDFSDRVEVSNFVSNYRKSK
# CDK5 p35 inh: CDK5/p35 (human) kinase inhibition | Q00535+Q15078 | Recombinant CDK5/p35, ADP-Glo luminescence, 60 min | inhibition, % at 10 µM | actives 0.01% (n = 330,000);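 active = highest replicate inhibition of at least 50% and at least 75% of replicates reaching 50%; inconclusive = only one of the two criteria met; inactive = both criteria failed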;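 also: plate controls were DMSO neutral control for no effect and GW8510 at 10 µM for full effect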
# dFosB act: activators of mouse delta FosB homodimer; AID 493131; purified delta FosB, TAMRA-CDK5 oligo fluorescence polarization; percent of positive-control signal above neutral wells; activation, % at 25 µM; P13346; actives 0.99% (n = 340,000);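 active = mean activation above about 17%, with every replicate also reaching it, limit read from the data, passing the limit was not always enough; inconclusive = only one of the two conditions met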
# Target sequence (P13346 whole entry, looked up): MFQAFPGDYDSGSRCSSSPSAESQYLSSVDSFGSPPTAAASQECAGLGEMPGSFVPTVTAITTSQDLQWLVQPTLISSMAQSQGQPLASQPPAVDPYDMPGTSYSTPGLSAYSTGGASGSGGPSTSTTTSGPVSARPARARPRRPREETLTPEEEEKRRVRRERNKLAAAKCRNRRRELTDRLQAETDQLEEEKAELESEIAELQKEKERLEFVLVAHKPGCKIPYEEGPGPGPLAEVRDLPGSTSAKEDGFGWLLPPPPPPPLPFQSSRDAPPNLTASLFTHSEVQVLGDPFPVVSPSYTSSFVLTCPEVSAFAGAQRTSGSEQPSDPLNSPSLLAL
# esBAF inh: blocks esBAF chromatin remodeling in mouse ES cells | actives 2% (n = 350,000) | reporter increase, % at 12.5 µM | Bmi1-luciferase knock-in reporter, 24 h; 100% = twice the neutral-well signal | AID 602393; in the data active = activation above about 40%; inconclusive = no clear call, values can overlap the other calls;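 also: 0% = median of the plate's neutral control wells and 100% = double that signal; a rise in the Bmi1 reporter signal indicates esBAF inhibition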
# Dyrk1A ADPGlo: blocks rat Dyrk1A kinase activity; actives 0.43% (n = 310,000); ADP-Glo luminescence, NFATc1 peptide; Q63470; inhibition, % at 12.5 µM; in the data active = inhibition above about 50%;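 also: plate controls were vehicle with enzyme for no effect and no enzyme for full effect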
# SMARCA2 act: activators of SMARCA2 function | activation, % at 9.1 µM | AID 652017 | actives 1% (n = 370,000) | MG213 cells, MMTV-luciferase reporter, dexamethasone, overnight; in the data active = activation above about 7.8%;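 also: 0% = vehicle wells and 100% = reference activator wells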
# SMARCA2 conf: SMARCA2 activation, confirmation screen | MG213 cells, MMTV-luciferase with dexamethasone, luminescence, overnight; MG213 cells expressing E1A, Rb sequestered; DMSO wells 0%, reference activator 100% | AID 652260 | shares compounds with SMARCA2 act | activation, % at 9.1 µM | actives 30% (n = 3,500);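 active = activation above its plate's cutoff, the mean activation of tested wells plus 3 SD, cut at about 7.9% in these data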
# VP16 Luc act: activates GAL4-VP16 luciferase, flagging SMARCA2 activator hits. shares compounds with SMARCA2 act. HEK293 GAL4-VP16 pG5luc reporter, luciferase luminescence; scaled: DMSO wells 0%, SAHA wells 100%. AID 686939. actives 41% (n = 3,500). activation, % at 9.1 µM;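 active = activation above the solvent-only control well mean plus 3 SD, averaged across control plates, cut at about 5.2% in these data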
# * = called active by the depositor; ? = inconclusive; nt = not tested or not shown. Shown are actives, neighbours in structure and some others; about 3.2% of the full set was active somewhere.
SMILES,Rtt109 HAT inh,CDK5 p35 inh,dFosB act,esBAF inh,Dyrk1A ADPGlo,SMARCA2 act,SMARCA2 conf,VP16 Luc act
C=CCN1C(=O)/C(=C/c2ccc(O)c(OC)c2)S/C1=N/c1nccs1,2.7,1.7,-9.0,nt,7.2,11.1*,2.1,1.4
O=[N+]([O-])c1cccc(-c2ccc(/C=N/Nc3nc(N4CCCCC4)nc(N4CCCCC4)n3)o2)c1,4.0,-2.3,-15.3,nt,-5.9,8.9*,-5.2,0.1
c1ccc2oc(SCc3cn4ccsc4n3)nc2c1,9.7,-0.1,-10.9,31.0,16.1,-1.2,nt,nt
COc1ccccc1CC(=O)N1CCC(CCC(=O)NC2CC2)CC1,-2.0,0.5,-5.9,-4.3,1.2,8.8*,-2.8,1.4
CCC(=O)Nc1cccc(-c2ccc(N3CCC(C)CC3)nn2)c1,6.3,-1.6,-1.9,-57.9,1.6,3.5,nt,nt
C/C(=N/NC(=O)c1ccccn1)c1c[nH]c2ccccc12,-0.4,-1.4,-8.7,54.8*,14.3,16.4*,11.6*,3.5
CC(=O)Nc1ccc(NC(=O)C(C)OC(=O)CNC(=O)c2sc3ccccc3c2Cl)cc1 (configuration not stated),0.8,1.2,3.8,nt,-1.7,0.5,nt,nt
COc1cccc(OCc2cc(C(=O)N(C)CCC3CCCCO3)no2)c1 (configuration not stated),0.8,2.5,-5.8,35.1,16.6,1.9,nt,nt
Cc1ccc(-n2c(C)c(C)c3c(NCCCO)ncnc32)cc1,-17.0,0.1,-9.7,59.3*,-4.7,10.2*,12.4*,8.6*
C[C@H](NC(=O)C[C@H]1C=C[C@@H](NC(=O)C2CCC2)[C@@H](CO)O1)c1ccccc1,nt,nt,nt,0.7,nt,nt,nt,nt
C[C@@H]1CN([C@H](C)CO)C(=O)c2cc(NC(=O)CCC(F)(F)F)ccc2O[C@@H](C)CCCCO[C@@H]1CN(C)S(=O)(=O)c1cn(C)cn1,nt,nt,nt,-0.7,nt,nt,nt,nt
CN(C)CCCNC(=O)c1ccccn1,5.5,-0.2,1.9,-1.3,-4.0,8.4*,-4.2,-0.2
O=C(Oc1c(CN2CCOCC2)cc(Cl)c2cccnc12)c1ccccc1,6.6,-0.4,-7.9,2.2,2.7,35.0*,10.7*,-1.6
O=C(COC(=O)c1ccccc1NS(=O)(=O)c1cccs1)NCC12CC3CC(CC(C3)C1)C2,-3.3,-0.5,-4.7,nt,4.8,8.9*,-0.9,1.2
Cc1ccc(C(=O)Nc2cccc(C(=O)N3CCOCC3)c2)cc1,-5.6,0.6,-6.7,21.0,7.9,15.6*,8.3*,2.9
CC1CCC2(CC1)NC(=O)N(CC(=O)NCCc1c[nH]c3ccccc13)C2=O (configuration not stated),-4.9,1.1,-6.4,-2.3,3.4,-0.1,nt,nt
CC(C)NC(=O)Nc1ccc2c(c1)C(=O)N([C@@H](C)CO)C[C@H](C)[C@@H](CN(C)Cc1ccc(Oc3ccccc3)cc1)O2,nt,nt,nt,0.6,nt,nt,nt,nt
Cc1ccccc1C(=O)NC(CC(C)C)C(=O)OCc1cc(=O)n2cc(Br)ccc2n1 (configuration not stated),3.3,-1.1,-10.2,nt,2.0,9.4*,4.6,8.8*
Cc1ccc(CN2C(=O)c3ccccc3C2c2nnnn2-c2ccc3c(c2)OCCO3)cc1 (configuration not stated),nt,nt,nt,nt,nt,3.2,nt,nt
CCCNC(=O)Nc1ccc2c(c1)C(=O)N(C)[C@H]1CC[C@H](CC(=O)NCC3CCCCC3)O[C@H]1CO2,nt,nt,nt,2.3,nt,nt,nt,nt
C[C@@H]1CN([C@H](C)CO)C(=O)c2cc(/C=C/c3ccccc3)cnc2O[C@H]1CN(C)C(=O)CN1CCOCC1,nt,nt,nt,4.3,nt,nt,nt,nt
Cn1cccc1-c1nc2ccc([N+](=O)[O-])cc2[nH]1,-3.5,0.7,1.6,?,6.9,5.1,nt,nt
O=c1cc(-c2ccccc2)oc2cc(O)cc(O)c12,5.8,3.1,0.8,7.1,25.7,8.5*,2.9,7.5*
CCC(CC)C(=O)Nc1ccc([N+](=O)[O-])cn1,-0.3,0.2,0.0,-3.4,0.9,-1.8,nt,nt
O=C(C[C@H]1C[C@@H]2c3cc(NS(=O)(=O)c4ccc(F)cc4)ccc3O[C@@H]2[C@H](CO)O1)NCc1cc(F)ccc1F,nt,nt,nt,4.9,nt,nt,nt,nt
SMILES,Rtt109 HAT inh,CDK5 p35 inh,dFosB act,esBAF inh,Dyrk1A ADPGlo,SMARCA2 act,SMARCA2 conf,VP16 Luc act
COc1ccc(-c2cc(=O)c3ccccc3s2)cc1,25.0,0.8,-52.2,11.5,13.3,8.8*,4.2,9.7*
N#Cc1c(NC(=O)C2CC2)sc2c1CCCCC2,-0.5,1.0,-3.3,nt,10.1,8.9*,6.9,7.4*
COc1ccccc1NC(=O)CSc1nncn1-c1cccnc1,-7.5,-1.6,-0.6,-8.2,-0.3,12.8*,0.1,0.2
CCCCCCCCNc1nc(Cl)nc(NCc2ccco2)n1,-11.9,-0.2,-6.0,nt,2.7,11.1*,0.3,-0.3
CCOC(=O)c1cnc(SCC(=O)Nc2cc(OC)cc(OC)c2)nc1N,nt,0.0,-0.5,19.7,-5.0,-5.8,nt,nt
O=C(NC(=S)Nc1ccccc1)c1ccc(Br)o1,-0.1,-1.1,3.7,45.0*,11.4,9.3*,12.6*,6.2*
Cc1noc(C)c1NC(=O)Nc1ccc2c(c1)CC(=O)N([C@@H](C)CO)C[C@H](C)[C@@H](CN(C)S(=O)(=O)c1cn(C)cn1)O2,nt,nt,nt,-0.4,nt,nt,nt,nt
Cc1ccccc1C1c2[nH]c3ccccc3c2CCN1C(=O)c1ccc(=O)n(C)n1 (configuration not stated),0.6,-6.1,-12.3,nt,-5.0,9.6*,1.5,0.6
CC1CCc2nn(CC(=O)NCCCN3CCCC3=O)cc2C1 (configuration not stated),-6.8,0.3,-9.2,1.4,0.3,8.7*,-4.8,2.6
O=C(CSc1ccc(-c2cccs2)nn1)N1CCCCCC1,-3.5,1.2,-9.2,50.0*,-8.0,13.0*,5.3,5.7*
C=C(C)C1CC=C(C)C(=NNC(=O)c2ccncc2)C1 (configuration not stated),-1.6,0.4,-4.5,0.8,-1.9,3.2,nt,nt
CC(C)(C)c1ccc(C(=O)Nc2cccc(S(=O)(=O)NC3=NCCC3)c2)cc1,-2.3,-1.1,-17.4,-11.3,0.1,3.9,nt,nt
COCC(=O)N1[C@@H]2CN(C(=O)c3ccccc3)c3ccccc3[C@@H]2[C@@H]1CO,nt,nt,nt,-2.9,nt,nt,nt,nt
Cc1ccc(NCCC(=O)c2cccs2)cc1,10.3,2.0,3.1,64.2*,16.5,11.3*,7.3,13.7*
Cc1nc2nc(-c3cccs3)cn2nc1C,0.5,-1.6,1.4,nt,6.0,10.4*,11.3*,12.8*
COc1ccc(Nc2ncnc3c2oc2ccccc23)cc1,-0.2,1.0,-9.1,-13.1,8.7,5.9,nt,nt
CCCN(C)C[C@H]1Oc2ncc(C#CCC(C)C)cc2C(=O)N([C@@H](C)CO)C[C@H]1C,nt,nt,nt,-3.5,nt,nt,nt,nt
Cn1ncc(SCc2ccccc2)c(Cl)c1=O,-1.2,0.7,-3.4,nt,1.9,-4.2,nt,nt
C[C@@H]1CN([C@@H](C)CO)C(=O)c2ccccc2-c2ccccc2CO[C@@H]1CN(C)S(=O)(=O)c1ccccc1,nt,nt,nt,4.1,nt,nt,nt,nt
C[C@H](O)[C@@H]1CN2CCc3c([nH]c4cccc(-c5ccccc5)c34)[C@@H]2C[C@@H]1N(C)C(=O)C1CCCCC1,nt,nt,nt,nt,nt,9.7*,-2.6,-0.3
